Test results from PubChem BioAssay AID623868 (Vanderbilt High Throughput Screening Facility, 2012).
Among all 2,100 compounds or so, about 760 (36%) were called active.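 The calls were made as follows: active = thallium-flux fluorescence traces judged by eye to show enhanced or reduced glutamate response, manual score 1 or -1, so both directions (some results past the limit were not filed as active); inactive = the rest, including fluorescent or raised-baseline compounds.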 These entries were drawn from the full list.

Assay: non-GIRK thallium flux modulation in mGlu8 cells, confirmation, counter-screen for GIRK activator project, cell-based, HEK-293 rmGlu8, no GIRK (AID 623868);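 also: extra codes mark interference with 3 for fluorescent and 4 for baseline rise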
Details: thallium flux fluorescence, at 10 µM, actives lie on both sides, codes: 1 enhancer, -1 blocker, 0 none, thallium stimulus containing EC20 glutamate

Compound	manual score
COc1ccc(C(=O)C2C(c3ccc(-c4ccccc4[N+](=O)[O-])o3)NC(=O)NC2(O)C(F)(F)F)cc1 (stereo not given)	0.5 (inactive)
O=C(NC(=S)N(Cc1ccccc1)Cc1ccccc1)c1ccccc1F	1 (active)
CC(C)Cn1cnc2sc3c(c2c1=N)CCCC3	0 (inactive)
O=C(C1CCCN(Cc2cccs2)C1)N1CCCCCC1 (stereo not given)	0 (inactive)
CCCCn1c(N)c(C(=S)NC(=O)CC(C)C)c(=O)n(C)c1=O	1 (active)
CSc1ccccc1NC(=O)Nc1ccccc1	0 (inactive)
CCC1CCCCN1C(=O)CSc1nnc(-c2ccco2)o1 (stereo not given)	0 (inactive)
COC(=O)C1=C(C)NC(=O)/C1=C\c1ccco1	0 (inactive)
C/C(=N\NC(=O)c1ccc(Cl)cc1)c1ccc(Br)s1	1 (active)
CC(C)n1cc(NC(=O)c2cc(-c3ccccc3)on2)cn1	1 (active)
O=S(=O)(Nc1cc(Cl)ccc1N1CCCCC1)c1cccs1	1 (active)
Cc1ccccc1C(=O)NNC(=S)NC(=O)c1ccc(Cl)cc1Cl	1 (active)
CC1=CC(C)(C)n2c(O)c(N=NC(N)=S)c3cccc1c32	0.5 (inactive)
CCN1CCCC1CNC(=O)CSCc1nc(-c2ccccc2C)oc1C (stereo not given)	0 (inactive)
N#Cc1ccsc1NC(=O)CN1CCN(c2ccc(O)cc2)CC1	0 (inactive)
Cc1cc(C(=O)CSc2nnc(-c3ccncc3)n2-c2ccccc2)c(C)n1C	0 (inactive)
Cc1ccc(C(=O)NNC(=S)Nc2cccc3ccccc23)s1	1 (active)
O=C(NCCSCc1ccco1)Nc1cccc(Cl)c1	0 (inactive)
CCC(=O)Nc1nc2ccc3nc(C)sc3c2s1	0 (inactive)
Cc1ccccc1-c1nc(CN2CCC(C(=O)NCc3ccco3)CC2)c(C)o1	0 (inactive)
Cc1ccc(-c2nnc(SCC(=O)Nc3ccc4c(c3)OCCO4)n2N)cc1	0 (inactive)
S=c1nc(C2CC2)[nH]c2ccccc12	1 (active)
O=C(c1oc(=O)c2ccccc2c1-c1ccccc1)N1CCN(C2CCCCC2)CC1	0 (inactive)
CCN(CC)c1ccc2cc(-c3nnc(-c4ccccc4)o3)c(=O)oc2c1	3 (inactive)
Fc1ccccc1/C=N/NC(=S)Nc1ccc(Cl)cc1Cl	0 (inactive)
Cc1ccc(NC(=O)COC(=O)CCC(=O)c2ccc(Cl)cc2)cc1S(=O)(=O)N(C)C	0 (inactive)
Cc1ccc(NC(=O)c2ccc(COc3ccc4c(c3)CCC4)cc2)c(C)c1	0 (inactive)

Compound	manual score
CCOc1cc(N2CCOCC2)c(OCC)cc1NC(=O)COC(=O)CCc1c[nH]c2ccccc12	0 (inactive)
C=CCNC(=S)Nc1sc2c(c1C(=O)OCC)CC(C(C)C)OC2 (stereo not given)	1 (active)
COc1ccc(NC(=O)CSc2nc3ccccc3c(=O)n2CCCN2CCCCC2)c(OC)c1	0 (inactive)
CCCc1cc(-c2n[nH]c(=S)n2Cc2ccccc2)cs1	1 (active)
O=c1cc(CN2CCOCC2)nc(C2CC2)[nH]1	0 (inactive)
Cc1ccc(SC(C)C(=O)Nc2ccc(S(=O)(=O)N3CCOCC3)cc2)cc1 (stereo not given)	0 (inactive)
COc1cc(OC)c(NC(=O)CCNC(=O)Cn2cnc3ccccc3c2=O)cc1Cl	0 (inactive)
CN1C(=O)c2oc3ccccc3c(=O)c2C1c1ccccn1 (stereo not given)	0 (inactive)
CCCn1c(=N)n(CC(O)COc2cccc(C)c2)c2ccccc21 (stereo not given)	0 (inactive)
CC(C)CNC(=S)Nc1ccc(Oc2ccccc2)cc1	0 (inactive)
CCC(=O)N1CCN(c2ccccc2NC(=O)COc2cccc(C)c2)CC1	-1 (active)
O=C(c1ccc(COc2c(F)c(F)c(F)c(F)c2F)o1)N1CCN(Cc2ccc3c(c2)OCO3)CC1	0 (inactive)
Cc1ccc(-c2cc(-c3n[nH]c(=S)o3)c3ccccc3n2)cc1	1 (active)
O=C1C2C3C=CC(C3)C2C(=O)N1/N=C/c1cn(Cc2ccccc2)c2ccccc12 (stereo not given)	0 (inactive)
Cc1ccc(NC(=O)COc2cccnc2[N+](=O)[O-])cc1S(=O)(=O)N1CCCCC1	0 (inactive)
CCCCNC(=S)NC(=O)c1ccc([N+](=O)[O-])cc1	1 (active)
CCOC(=O)CSc1nc2c(sc(=S)n2-c2ccccc2OC)c(=O)n1Cc1ccco1	-0.5 (inactive)
Cc1ccc(OCC(=O)Nc2ccc(C)c(S(=O)(=O)N3CCCCC3)c2)c([N+](=O)[O-])n1	0 (inactive)
CCOC(=O)c1c(NS(=O)(=O)Cc2ccccc2)sc2c1CCCC2	1 (active)
CC1=C(C(=O)OCC2CCCO2)C(c2ccc(C)o2)C2=C(CC(c3ccc(F)cc3)CC2=O)N1 (stereo not given)	-1 (active)
COCCN=c1scc(-c2cccs2)n1/N=C/c1ccc(O)c(O)c1O	0 (inactive)
CN(C)S(=O)(=O)c1cccc(NC(=O)COc2cccc(C#N)c2)c1	0 (inactive)
CC1CCN(C(=S)NC(=O)c2ccccc2)CC1	0.5 (inactive)
CCOC(=O)Cc1csc(NC(=S)NC(=O)c2ccccc2Br)n1	1 (active)
CCOc1ccc(-n2c(SCc3nc(-c4cccs4)no3)nnc2-c2ccncc2)cc1	0 (inactive)
CC(C)CC(=O)Nc1ccccc1-c1nnn(CC(=O)N2CCc3ccccc3C2)n1	0 (inactive)
Cc1cccc2c1nc(-c1ccccc1)n1cnnc21	0 (inactive)

Compound	manual score
CCOC(=O)c1ccc(NC(=O)Nc2ccc(OC)c(OC)c2)cc1	0 (inactive)
COC(=O)c1ccc(C(=O)NC(=S)Nc2nc3c(s2)CCCC3)cc1	1 (active)
COc1ccc2cc(C(=O)NCC(=O)O)sc(=O)c2c1OC	0 (inactive)
Cc1ccc(C(=O)CC(=O)COc2ccc(Cl)cc2)cc1	0 (inactive)
Cc1ccc(OCC(O)Cn2c(=N)n(CCN3CCCCC3)c3ccccc32)cc1 (stereo not given)	0 (inactive)
CCSc1nc(-c2ccccc2)c(C#N)c(=O)[nH]1	-1 (active)
COC(=O)c1cccc(NC(=S)Nc2cccc(Cl)c2Cl)c1	1 (active)
CCn1c(CCNC(=O)c2cccs2)nnc1SCC(=O)Nc1ccc(Cl)cc1	0 (inactive)
Cc1ccc(/C=C/C(=O)c2ccccc(=O)c2O)cc1C	1 (active)
Clc1ccc(Cc2ccc(SCc3ccccc3)nn2)c(Cl)c1	0 (inactive)
CCCc1cc(-c2n[nH]c(=S)n2C(C)c2ccccc2)cs1 (stereo not given)	0 (inactive)
S=c1nc[nH]c2c1sc1nc(-c3ccccc3)c3c(c12)CCCC3	1 (active)
COc1cc(C(=S)N2CCCC2)cc(OC)c1OS(=O)(=O)c1ccc(NC(C)=O)cc1	-1 (active)
Cc1cccc(-n2c(-c3csc(C(C)C)c3)n[nH]c2=S)c1	1 (active)
CN1CCN(S(=O)(=O)c2cccc(S(=O)(=O)c3cccc(S(=O)(=O)N4CCN(C)CC4)c3)c2)CC1	0 (inactive)
COc1ccccc1N1CCN(Cc2cc(Br)c(O)c3ncccc23)CC1	1 (active)
CC1CCc2c(sc(NC(=O)C(=O)NCc3ccco3)c2C#N)C1 (stereo not given)	1 (active)
N[C@@H](Cc1ccccc1)c1nnc(SCc2ccccc2F)o1	0 (inactive)
COc1cccc(NC(=O)Cn2cc3c(n2)CCCCC3)c1	0 (inactive)
CCCc1nnc2n1N=C(c1ccc(OC)c(OC)c1)CS2	-0.5 (inactive)
CC(=O)/C(=N\Nc1ccc(Cl)cc1Cl)Sc1cccc2cccnc12	1 (active)
Cn1c(-c2sc3ccccc3c2Cl)n[nH]c1=S	1 (active)
N#CC1(Cc2ccc([N+](=O)[O-])cc2)c2ccccc2C=CN1C(=O)c1ccccc1 (stereo not given)	0 (inactive)
O=C(N/N=C\c1cc(Br)c(Br)o1)c1cncc(Br)c1	1 (active)
O=C(O)c1ccccc1C(=O)Nc1ccc(-c2csc(-c3ccccc3)n2)cc1	0 (inactive)
CC1(C)NC(=O)NC2(C)NC(=O)NC(C)(C)C12 (stereo not given)	0 (inactive)
N=c1oc2ccc3ccccc3c2cc1-c1nc(-c2ccccc2)cs1	3 (inactive)

Compound	manual score
CO/N=C(\Cn1ncc(N2CCCC2)c(Br)c1=O)c1ccc(Cl)cc1	0 (inactive)
CN(C=O)CP(=O)(O)CCN1CCCC1=O	0 (inactive)
Cc1cc([N+](=O)[O-])ccc1-c1ccc(C2Nc3ccccc3C(=O)N2O)o1 (stereo not given)	1 (active)
O=C(Nc1nc(=O)c2ccccc2s1)c1ccccc1	1 (active)
C/C(=N\NC(=S)NCCc1ccccc1)c1ccc(C)cc1	0 (inactive)
Nc1c(-c2ccccc2)cnn1-c1ccc(C(=O)O)cc1	0 (inactive)
O=C(Nc1ccc(-c2nc3ccccc3o2)cc1)c1cc(-n2cnnc2)ccc1Cl	0 (inactive)
Nc1sccc1C(=O)c1ccccc1	0 (inactive)
COc1cccc2[nH]c3c(N4CCCC(C)C4)ncnc3c12 (stereo not given)	0 (inactive)
CC(Nc1nc(N2CCCCC2)nc2ccccc12)c1ccccc1 (stereo not given)	0 (inactive)
O=C(CC(=O)c1ccccc1O)c1cccc(F)c1	1 (active)
COc1ccc(S(=O)(=O)N(CC(=O)N2CCN(c3ccccc3)CC2)c2ccccc2)cc1	0 (inactive)
O=C(CNC1CCCCCC1)Nc1ccc(N2CCCC2)cc1	0 (inactive)
CCSc1nnc(NC(=O)CC)s1	0 (inactive)
CCOC(=O)CSc1nc2ccc(Nc3nc(N4CCOCC4)nc(N4CCOCC4)n3)cc2s1	0 (inactive)
CC(C)C(=O)Nc1ccccc1N1CCN(C(=O)c2ccccc2)CC1	-1 (active)
O=C(NC(=S)Nc1ccccc1N1CCCC1)c1ccc(-c2cccc([N+](=O)[O-])c2)o1	0.5 (inactive)
C/C(=N\NC(=O)c1cccc(F)c1)c1ccc(Br)s1	1 (active)
CCC(C)NC(=O)CSc1nc2ccccc2c(=O)n1Cc1ccc(OC)cc1 (stereo not given)	1 (active)
O=C(NC(=S)Nc1nc2c(ccc3ccccc32)s1)c1cccs1	1 (active)
Oc1ccc2ccccc2c1N=Nc1ccccn1	1 (active)
COC(=O)c1c(NS(=O)(=O)Cc2ccccc2)sc2c1CCCC2	1 (active)
O=C(Nc1nnc(-c2ccccc2F)s1)C1CCCO1 (stereo not given)	0 (inactive)
Fc1cc(Br)ccc1NC(=S)NCCc1ccccc1	0 (inactive)
